Assay type in all cases: functional
In assay [1] the test system is Plasmodium falciparum. Nature of the assay: GSK_TCMDC: Inhibition of Plasmodium falciparum 3D7 in whole red blood cells, using parasite LDH activity as an index of growth. Test compounds present at 2uM.
Assay [2] has as its system Plasmodium falciparum. Nature of the assay: GSK_TCMDC: Inhibition of Plasmodium falciparum Dd2 in whole red blood cells, using parasite LDH activity as an index of growth. Test compounds present at 2uM.
Assay [3] deals with HepG2. Nature of the assay: GSK_TCMDC: Percent inhibition of human HepG2 cell line. Test compounds present at 10uM.

The structures appear in SMILES notation.

In general, Inhibition refers to the share of the control response that was lost under treatment. On to `CCC(CN1C(=O)C(c2ccccc2)(c2ccccc2)N=C1N)c1ccccc1.O=CO` (configuration not stated), for which the values for the Inhibition in assay [1], in assay [2] and in assay [3] were 98%, 98% and 11%, respectively.
As for `O=C(COc1ccccc1)NC1CCN(c2ccnc3cc(Cl)ccc23)C1.O=C(O)C(F)(F)F` (configuration not stated), the Inhibition in assay [1] amounted to 100%; in assay [2], 35%; in assay [3], 22%.
The corresponding values for `CCNc1cc(C(=O)N[C@@H](Cc2ccccc2)[C@H](O)CNCCc2ccccc2)cc(N2CCCCS2(=O)=O)c1.Cl` are 98%, 91% and 14%.
On the same counts, the results for `CC(C)(C)OC(=O)n1cc(C2CCN(CCCC34CCCc5cccc(c53)NC4=O)CC2)c2ccncc21` (configuration not stated) are 92%, 0% and 20%.
On the same counts, the results for `Cc1cc2nc(-c3ccc(/C=C/C(=O)NCCc4ccccc4)cc3)[nH]c2cc1C` are 98%, 13% and 3%.
Consider `Cc1ccc(Nc2nccc(NCC(O)c3cccc(C)c3)n2)cc1` (configuration not stated), for which the figures for the Inhibition in assay [1], in assay [2] and in assay [3] were 90%, 23% and 22%, respectively.
For the molecule `COc1ccc(-c2cccc(NC(=O)c3ccc(F)cc3)c2)cc1CN1CCCN(C)CC1.O=C(O)C(F)(F)F`, the Inhibition in assay [1] was found to be 100%; in assay [2] it was 35%; in assay [3], 26%.
The corresponding values for `Br.COc1ccc(OC)c2c1CCN(C)C2Cc1cccc2ccccc12` (configuration not stated) are 91%, 79% and 13%.
The corresponding values for `CC1(C)N=C(N)N=C(N)C1c1ccc(Cl)cc1.Cl` (configuration not stated) are 96%, 0% and 16%.
On the same counts, the results for `CC(C)Nc1cc(C(=O)N[C@@H](Cc2ccccc2)[C@H](O)CNC2CCOCC2)c(F)c(N2CCCCS2(=O)=O)c1.O=CO` are 98%, 98% and 2%.
Turning to `COc1cc2nc(NCCc3ccccc3)nc(NCCc3ccccc3)c2cc1OC`, the figures for the Inhibition in assay [1], in assay [2] and in assay [3] were 100%, 100% and 99%, respectively.
As for `Cc1nc(-c2ccc(-c3ccc(NC(=O)c4coc5ccc(N6CC(C)NC(C)C6)cc45)cc3)c(C)c2)no1.Cl` (configuration not stated), the Inhibition is 100% in assay [1], 88% in assay [2] and 1% in assay [3].
As to `CCC(=O)c1ccc(-c2ccc(=O)n(CC(=O)N(CCN(CC)CC)Cc3ccc(-c4ccc(C(F)(F)F)cc4)cc3)n2)cc1`, the results for the Inhibition in assay [1], in assay [2] and in assay [3] were 98%, 67% and 91%, respectively.
In the case of `O=C(Nc1ccc2c(c1)CCC2)c1ccc(N2CCN(c3ccncc3)CC2)cn1.O=C(O)C(F)(F)F`, the values for the Inhibition in assay [1], in assay [2] and in assay [3] were 99%, 58% and 56%, respectively.
On the same counts, the results for `Cc1cc2ncn(-c3nccc(NCc4ccc(F)c(C)c4)n3)c2cc1C.O=C(O)C(F)(F)F` are 90%, 82% and 10%.
On the same counts, the results for `Cc1cc(NCCc2ccc(O)cc2)nc(NCC(c2ccccc2)c2ccccc2)n1` are 100%, 77% and 22%.
Consider `COc1ccc(Nc2nc(=Nc3ccccc3)nc(NN=Cc3cc(Cl)ccc3O)[nH]2)cc1`, for which the values for the Inhibition in assay [1], in assay [2] and in assay [3] were 100%, 10% and 55%, respectively.
Turning to `O=C(Cc1cc(F)cc(F)c1)NC1CCN(c2ccnc3cc(Cl)ccc23)C1.O=C(O)C(F)(F)F` (configuration not stated), the Inhibition in assay [1] came out at 82%; in assay [2], 100%; in assay [3], 13%.
The corresponding values for `COCCNC(=O)C(CNC(=O)c1ccc2c(c1)OCO2)NC(=O)c1ccc(-c2ccccc2)cc1` (configuration not stated) are 90%, 3% and 14%.
The corresponding values for `Cl.N=C(N)NN=Cc1c2ccc(Cl)cc2c(Cl)c2ccc(Cl)cc12` are 100%, 90% and 28%.
The corresponding values for `Cc1cccc2[nH]cc(C3CCN(CCC4CCN(C(=O)/C=C/c5ccc(Cl)c(Cl)c5)CC4)CC3)c12` are 91%, 8% and 13%.
`N#Cc1ccc2[nH]cc(-c3cn4cc(SC5CCCC5)ccc4n3)c2c1`: the Inhibition in assay [1] is recorded as 92%; in assay [2] it was 21%; in assay [3], 1%.
The corresponding values for `CCOC(=O)Nc1cc(-c2csc(N=C(N)N)n2)cc([N+](=O)[O-])c1` are 100%, 88% and 12%.
On the same counts, the results for `CN1CCC(N2CCN(CCOc3cc(NC(=O)/C=C/c4ccccc4Cl)ccc3Br)CC2)CC1.O=C(O)C(=O)O` are 100%, 99% and 36%.
As to `COCCNCc1ncsc1-c1ccc2c(Nc3cc(O)ccc3C)ccnc2c1`, the Inhibition was found to be 100% in assay [1], 40% in assay [2] and 9% in assay [3].
On the same counts, the results for `CCOC(=O)NCC(=O)Nc1cccc(-c2cccc(-c3nc4cc(C(F)(F)F)ccc4[nH]3)c2)c1` are 91%, 34% and 59%.
The corresponding values for `CSc1nc2nc(C)c(Cc3cccc(F)c3)c(C)n2n1` are 87%, 45% and 3%.
As for `COc1ccccc1C1CCN(C2CCC(NC(=O)c3ccc4[nH]c(-c5ccc(C)cc5)nc4c3)CC2)CC1` (configuration not stated), the Inhibition in assay [1], in assay [2] and in assay [3] was 100% throughout.
As for `COc1cc(C(=O)NC2CC(C)(C)NC(C)(C)C2)ccc1-c1cc2cc(Cl)c(Cl)cc2[nH]1.O=C(O)C(F)(F)F`, the Inhibition is 99% in assay [1], 31% in assay [2] and 41% in assay [3].
